From PubChem BioAssay (NCATS) come the findings set out here.

Experiment [1] addresses Cellular tumor antigen p53 (Homo sapiens) (UniProt P04637). Nature of the experiment: Primary qHTS for small molecule compounds that upregulate eGFP-tagged delta133p53alpha (in N-terminal) cells. (AID 2060322).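 For activation: series mostly up to about 56 µM; 0% = DMSO vehicle and 100% = reference activator.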 Note: nearly all actives have a fitted effect of over 75% in size. Note: potency is the fitted concentration of half-maximal effect. To be noted: NCI-H358 eGFP-delta133p53alpha fluorescence, 24 h; activation: stronger effect = higher value. An outline of the steps: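 NCI-H358 cells pre-induced 24 h with 10 ng/ml doxycycline to express N-terminal eGFP-delta133p53alpha, then dosed 24 h at 37C without doxycycline; fixed, Hoechst-stained, GFP intensity by laser scanning cytometry, normalized to DMSO (0%) and 57.5 uM 5-azacytidine (100%).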
(In general: Quantitative high-throughput screening tests each substance at several concentrations.)

Experiment [2] has as its target Aldehyde dehydrogenase, mitochondrial (Homo sapiens) (UniProt P05091). Nature of the experiment: qHTS for Inhibitors of the Aldehyde Dehydrogenase Family (ALDH2) Primary screen (AID 2061308).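 Note: plate controls were vehicle for no effect and reference inhibitor for full effect; nearly all actives have a fitted effect of over 55% in size.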
In experiment [3] the target is Retinaldehyde dehydrogenase 3 (Homo sapiens) (UniProt P47895). Nature of the experiment: qHTS for Inhibitors of the Aldehyde Dehydrogenase Family (ALDH1A3) Primary screen (AID 2061315).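 Note: plate controls were DMSO vehicle for no effect and reference inhibitor for full effect.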

Inconclusive results are not listed. Unmarked numbers belong to inactive results. Active and inactive are the calls of the source. Calls come from the whole dose curve; as a rule, active = well fitted curve in the direction sought with a large enough effect; inconclusive = small, poorly fitted or top-dose-only effect, or another doubt; inactive = no such curve, though single readings can be large; an effect the other way counts as inactive or inconclusive.

Sequence of Cellular tumor antigen p53 (Homo sapiens) (P04637 whole entry, looked up): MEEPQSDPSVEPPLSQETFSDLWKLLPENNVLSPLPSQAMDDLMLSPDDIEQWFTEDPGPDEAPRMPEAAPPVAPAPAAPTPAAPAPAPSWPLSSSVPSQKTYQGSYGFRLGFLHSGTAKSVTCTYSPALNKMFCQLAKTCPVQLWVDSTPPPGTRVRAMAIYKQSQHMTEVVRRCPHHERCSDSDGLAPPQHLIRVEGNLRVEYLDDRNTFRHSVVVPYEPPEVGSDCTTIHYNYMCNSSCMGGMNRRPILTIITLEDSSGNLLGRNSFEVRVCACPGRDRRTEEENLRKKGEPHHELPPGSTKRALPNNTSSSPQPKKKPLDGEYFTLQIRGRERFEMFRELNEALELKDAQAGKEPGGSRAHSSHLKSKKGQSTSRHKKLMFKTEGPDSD

Consider `CC[C@@H](C)[C@H]1C(=O)O[C@H](C(C)C)C(=O)N(C)[C@@H]([C@@H](C)CC)C(=O)O[C@H](C(C)C)C(=O)N(C)[C@@H]([C@H](C)CC)C(=O)O[C@H](C(C)C)C(=O)N1C`, for which the activation in experiment [1] is 9.82%. Besides, the Potency entry in experiment [2] and in experiment [3] was “inactive” each time.
For `CC[C@H]1CN2CC[C@H]1C[C@H]2[C@H](O)c1ccnc2ccc(OC)cc12`, the activation in experiment [1] was 7.14%. For the same molecule, the Potency result in experiment [2] and in experiment [3] was “inactive” throughout.
For `CC(=O)OC[C@]12[C@H](OC(C)=O)C(=O)[C@@H]3[C@@H](O)[C@@]14O[C@@]3(C)COC(=O)c1cccnc1[C@@H](C)[C@H](C)C(=O)O[C@@H]([C@H](OC(C)=O)[C@@H]2OC(C)=O)[C@]4(C)O`, the activation in experiment [1] was 21.4%. Besides, the Potency entry in experiment [2] and in experiment [3] was “inactive” each time.
Take `C/C1=C/[C@@H](C)C/C=C/[C@H]2[C@@H]3O[C@]3(C)[C@@H](C)[C@H]3[C@H](Cc4c[nH]c5ccccc45)NC(=O)[C@]32C(=O)/C=C\C(=O)[C@@H]1O`: the Potency in experiment [1] was 11.7 µM (active). For the same molecule, the Potency entry in experiment [2] and in experiment [3] was “inactive” each time.
On to `C[C@@]1(CO)[C@H](O)CC[C@@]2(C)[C@H]1CC[C@H]1C[C@@H]3C[C@@]12CC[C@]3(O)CO`, for which the activation in experiment [1] was -3.82%. Further, the Potency result in experiment [2] and in experiment [3] was “inactive” in each case.
Regarding `CCCCCCC1C(=O)O[C@H](C)[C@H](NC(=O)c2cccc(NC=O)c2O)C(=O)O[C@@H](C)[C@@H]1OC(=O)CC(C)C` (stereo partly specified), the activation in experiment [1] was -5.67%. For the same molecule, the Potency result in experiment [2] and in experiment [3] was “inactive” each time.
Regarding `CC(=O)OC[C@]12C[C@H](O)C(C)=C[C@H]1O[C@@H]1[C@H](O)[C@@H](O)[C@@]2(C)[C@]12CO2`, the Potency in experiment [1] was 6.59 µM (active). Moreover, the Potency result in experiment [2] and in experiment [3] was “inactive” in each case.
In the case of `CN1C(=O)C(Cc2ccc3ccccc3c2)N=C(c2ccc(O)cc2)c2cc(Cl)ccc21` (stereo unspecified), the activation in experiment [1] is 10.3%. Besides, the Potency result in experiment [2] and in experiment [3] was “inactive” each time.
Turning to `CN1C(=O)N(c2ccc(C#N)c(C(F)(F)F)c2)C(=O)[C@]1(CO)c1ccccc1`, the activation in experiment [1] was 17%. Moreover, the Potency entry in experiment [2] and in experiment [3] was “inactive” each time.
In the case of `CC1=C[C@H]2O[C@@H]3[C@H](O)[C@@H](O)[C@](C)([C@@]2(CO)C[C@@H]1O)[C@]31CO1`, the Potency in experiment [1] is 7.57 µM (active). In addition, the Potency result in experiment [2] and in experiment [3] was “inactive” in each case.
In the case of `CC1=C2C(=O)C3[C@@H](CC=C4C[C@@H](O)CC[C@@]43C)[C@@H]2CC[C@]12O[C@@H]1C[C@H](C)CN[C@H]1[C@H]2C` (stereo partly specified), the activation in experiment [1] was 4.58%. Also, the Potency entry in experiment [2] and in experiment [3] was “inactive” throughout.
As for `C[C@@]12C[C@@H](c3ccoc3)OC(=O)C1CC[C@]1(C)[C@H]2[C@H]2C=C[C@]1(O)C(=O)O2` (stereo partly specified), the activation in experiment [1] was -2.29%. The Potency entry in experiment [2] and in experiment [3] was “inactive” throughout.
As for `COc1cc2c(cc1OC)[C@@]13CCN4CC5=CCO[C@H]6CC(=O)N2[C@H]1[C@H]6[C@H]5C[C@H]43`, the activation in experiment [1] was -22.1%. For the same molecule, the Potency result in experiment [2] and in experiment [3] was “inactive” in each case.
As for `COC(=O)C1(C)CCC(=O)C2(C)c3c(O)cc(C(C)C)cc3C(O)C(OC(C)=O)C12` (stereo unspecified), the activation in experiment [1] is 22.9%. Further, the Potency entry in experiment [2] and in experiment [3] was “inactive” throughout.
In the case of `CC(=O)OC[C@]12C[C@H](O)C(C)=C[C@H]1O[C@@H]1[C@H](O)[C@@H](OC(C)=O)[C@@]2(C)[C@]12CO2`, the Potency in experiment [1] was 0.083 µM (active). The Potency entry in experiment [2] and in experiment [3] was “inactive” throughout.
For the molecule `C/C=C(\C)C(=O)OC1C2C3(C)CCC(OC4CC(OC)C(OC5OC(C)C(O)C(OC)C5O)C(C)O4)CC3CCC23OC32CCC(C(C)=O)C2(C)C1OC(=O)/C(C)=C/C` (stereo unspecified), the activation in experiment [1] is 12.5%. The Potency result in experiment [2] and in experiment [3] was “inactive” throughout.
On to `CCOc1ccc(Oc2ccc(OCc3cc(F)ccc3F)cc2)c(N)c1`, for which, in experiment [1], the activation was 3.57%. Further, the Potency result in experiment [2] and in experiment [3] was “inactive” throughout.
Consider `O=C(O)CCCCCCNC1c2ccccc2CCc2ccccc21`, for which, in experiment [1], the activation is 5.67%. Besides, the Potency result in experiment [2] and in experiment [3] was “inactive” throughout.
Take `C=CCN1CCC2(C)c3cc(O)ccc3C[C@H]1[C@H]2C`: in experiment [1], the activation is -5%. The Potency entry in experiment [2] and in experiment [3] was “inactive” each time.
As for `CN1CCC2=C(C1)c1ccccc1Cc1ccccc12`, in experiment [1], the activation is 16.2%. For the same molecule, the Potency result in experiment [2] and in experiment [3] was “inactive” in each case.
Consider `Cc1c(N2C(=O)[C@@H]3[C@H](O)CCN3C2=O)ccc(C#N)c1Cl`, for which the activation in experiment [1] was 3.82%. The Potency entry in experiment [2] and in experiment [3] was “inactive” each time.
Regarding `CC1=CC2/C=C(\C)CCC(O)C(O)/C=C/C(=O)C23C(=O)NC(CC(C)C)C3C1C` (stereo unspecified), in experiment [1], the Potency was 13.1 µM (active). For the same molecule, the Potency result in experiment [2] and in experiment [3] was “inactive” throughout.
Take `CC(=O)O[C@H]1C[C@@H](OC(C)=O)C(C)(C)C2C[C@@H](O)[C@]3(C)C(CC[C@@]4(C)[C@H](C5=CC(=O)OC5O)C[C@H]5O[C@]543)[C@]21C` (stereo partly specified): the activation in experiment [1] was -6.87%. Moreover, the Potency entry in experiment [2] and in experiment [3] was “inactive” in each case.
With `CC(C)(C)[C@]1(O)C[C@@H]2OC(=O)C[C@@]23C(=O)O[C@@H]2OC(=O)[C@@H](O)[C@]213`, the activation in experiment [1] was -1.79%. Besides, the Potency entry in experiment [2] and in experiment [3] was “inactive” in each case.
On to `CN1CCCC1CCOC(c1cc2nccc(C(=O)O)c2[nH]1)c1ccccc1Cl` (stereo unspecified), for which the activation in experiment [1] was 4.33%. The Potency result in experiment [2] and in experiment [3] was “inactive” in each case.
For `CC(C)(C)NC[C@H](O)c1ccc(O)cc1Cl`, the activation in experiment [1] was -6.33%. In addition, the Potency entry in experiment [2] and in experiment [3] was “inactive” throughout.
On to `CCOC(=O)c1ncn2c1CN(C)C(=O)c1c(I)cccc1-2`, for which the activation in experiment [1] was 7.67%. Moreover, the Potency entry in experiment [2] and in experiment [3] was “inactive” each time.
Turning to `C[C@@H]1CCC2[C@@H](C)C(=O)OC3O[C@@]4(C)CCC1[C@]32OO4` (stereo partly specified), the activation in experiment [1] is 37.5%. Besides, the Potency entry in experiment [2] and in experiment [3] was “inactive” each time.
Regarding `CCCCC1C(=O)NC(=O)N(C2CCCCC2)C1=O` (stereo unspecified), the activation in experiment [1] is 17%. For the same molecule, the Potency result in experiment [2] and in experiment [3] was “inactive” each time.
For the molecule `CC1=CC2/C=C(\C)CCCC(O)/C=C/C(=O)OC23C(=O)NC(CC(C)C)C3C1C` (stereo unspecified), in experiment [1], the activation is 1.79%. Also, the Potency result in experiment [2] and in experiment [3] was “inactive” each time.
For `C[C@@H]1C(=O)O[C@H]2[C@H](O)[C@@]34[C@@H]5OC(=O)[C@@]3(O[C@@H]3OC(=O)[C@@H](O)[C@@]34[C@H](C(C)(C)C)[C@H]5O)[C@@]12O`, the activation in experiment [1] is 2.68%. For the same molecule, the Potency result in experiment [2] and in experiment [3] was “inactive” each time.
On to `N#CC(O[C@@H]1O[C@H](CO)[C@@H](O)[C@H](O)[C@H]1O)c1ccccc1` (stereo partly specified), for which, in experiment [1], the activation was 13%. Besides, the Potency entry in experiment [2] and in experiment [3] was “inactive” throughout.
